Compound activity (PubChem BioAssay)
Shown are actives, neighbours in structure and some others; about 0.95% of the full set was active somewhere.
Tb PYK inh: blocks Trypanosoma brucei pyruvate kinase | Q57TT1 | hit rate 0.12% among 410,000 | TbPYK enzyme, Kinase-Glo Plus ATP luminescence, 45 min | Potency, µM (highest dose often 76.8 µM), usual class: inhibitors | AID 624173; further: nearly all actives have a fitted effect of over 50% in size
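T. brucei PYK with substrate was exposed to pin-transferred compounds across a concentration series, then started with 130 uM ADP (final). After 45 min at room temperature, Kinase-Glo Plus luminescence was read, normalized and curve-fitted.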
LmPK inhibitor: LmPK (Leishmania mexicana) enzyme inhibition; Q27686; purified LmPK, Kinase-Glo ATP luminescence, 1 h; Potency, µM (top dose mostly 57.5 µM), hits mostly inhibitors; hit rate 0.37% among 290,000
Target sequence (Q27686 whole entry, looked up): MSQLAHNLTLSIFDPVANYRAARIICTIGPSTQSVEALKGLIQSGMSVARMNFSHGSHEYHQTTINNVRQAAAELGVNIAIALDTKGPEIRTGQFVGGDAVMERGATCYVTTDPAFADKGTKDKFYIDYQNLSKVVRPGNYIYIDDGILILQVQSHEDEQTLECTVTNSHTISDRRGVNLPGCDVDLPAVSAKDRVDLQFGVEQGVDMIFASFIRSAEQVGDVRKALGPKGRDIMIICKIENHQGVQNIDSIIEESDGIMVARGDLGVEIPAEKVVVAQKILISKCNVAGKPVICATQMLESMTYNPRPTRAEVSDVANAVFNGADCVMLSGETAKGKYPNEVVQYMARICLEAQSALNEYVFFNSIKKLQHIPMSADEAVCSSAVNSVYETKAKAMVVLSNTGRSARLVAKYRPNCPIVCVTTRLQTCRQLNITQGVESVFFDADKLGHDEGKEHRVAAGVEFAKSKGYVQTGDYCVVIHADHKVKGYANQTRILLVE
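Pyruvate kinase activity monitored as ATP production (luciferase luminescence). Conditions: 0.1 nM enzyme, 0.5 mM PEP, 0.1 mM ADP, 1 h, RT; normalized against uninhibited and no-enzyme wells.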
RE007 growth inh: less growth of the S. pombe RE007 Vpr strain. S. pombe RE007 Vpr strain, BacTiter-Glo ATP luminescence, 24 h. hit rate 0.21% among 360,000. AID 651644. Potency, µM (titrated, usually from 92.2 µM), most hits filed as inhibitors; active means well fitted falling curve with a large enough effect; inconclusive means small, poorly fitted or top-dose-only effect; inactive means no such curve, though single readings can be large or run the other way; further: nearly all actives have a fitted effect of over 50% in size
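Fission yeast strain RE007, carrying one chromosomally integrated HIV-1 vpr copy, was seeded at OD 0.01 in PMG+AL medium with 23 nL pinned compound. After 24 h at 30 °C and 99% humidity, viability was read by BacTiter-Glo luminescence.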
FBPA Giardia inh: inhibitors of Giardia lamblia fructose-1,6-bisphosphate aldolase | A8B2U2 | purified Giardia FBPA | Potency, µM (titrated, usually from 59.6 µM), hits mostly inhibitors | hit rate 0.71% among 290,000 | AID 2451; further: nearly all actives have a fitted effect of over 55% in size
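40 nM FBPA preincubated 10 min at RT with compound (up to 57.5 uM final), then substrate plus GAPDH/TPI/NAD/arsenate coupling and diaphorase/resazurin added. Fluorescence read after 20 min at RT, 525/598 nm.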
Of the large screens only hits and unclear results are named; the others gave an inactive call; ! = repeats disagree. Unless noted, the call rests on the fitted dose curve; in most records, active means well fitted curve in the direction sought with a large enough effect; inconclusive means small, poorly fitted or top-dose-only effect, or another doubt; inactive means no such curve, though single readings can be large; an effect the other way counts as inactive or inconclusive.

Cc1cccc(-n2c(-c3ccco3)n[nH]c2=S)c1	Tb PYK inh inconclusive, LmPK inhibitor 18µM
Cc1ccccc1-n1c(-c2ccco2)n[nH]c1=S	Tb PYK inh inconclusive, LmPK inhibitor inconclusive
Cc1cccc(-n2c(=O)c3c(c4cc(C)ccc4n3C)n(C)c2=O)c1	none (no result: LmPK inhibitor, RE007 growth inh, FBPA Giardia inh)
CCn1cc(/C=N/NC(=O)c2ccc(C#N)cc2F)c2ccccc21	FBPA Giardia inh 16µM
Cc1ccccc1-n1c(-c2csc(C)c2C)n[nH]c1=S	Tb PYK inh inconclusive, LmPK inhibitor 7.9µM
Cc1ccc(NCc2n[nH]c(=S)n2-c2cccc(Cl)c2)cc1	Tb PYK inh 3.5µM, LmPK inhibitor inconclusive
O=C1CC(SCc2nc3ccccc3[nH]2)C(=O)N1c1cccc(Cl)c1 (stereo not given)	RE007 growth inh 28µM
COc1ccc(C(=O)CCN2CCN(c3ccccc3F)CC2)cc1	RE007 growth inh 11µM
O=C1C=C(Nc2ccccc2C(=O)O)c2ccccc2C1=O	FBPA Giardia inh 1.6µM
O=C1C=C(Nc2cccc3cccnc23)c2ccccc2C1=O	FBPA Giardia inh 1.6µM
CCOC(=O)C1CCCN(C2CC(=O)N(c3ccc(C)c(C)c3)C2=O)C1 (stereo not given)	RE007 growth inh 28µM
N#Cc1ccccc1Cn1c(=O)n(CCCC(=O)NCc2ccc3c(c2)OCO3)c(=O)c2sccc21	none (no result: LmPK inhibitor, RE007 growth inh, FBPA Giardia inh)
CCc1ccccc1N(C)C(=O)Cn1cnc2sc(C)c(S(=O)(=O)N3CCC(C)CC3)c2c1=O	none (no result: LmPK inhibitor, RE007 growth inh, FBPA Giardia inh)
O=C(CC1N=C2c3ccccc3N=C(SCc3ccc(Cl)cc3)N2C1=O)NCCc1ccccc1 (stereo not given)	none (no result: LmPK inhibitor, RE007 growth inh, FBPA Giardia inh)
Cc1ccc(-n2c(CNc3ccc(C)c(Cl)c3)n[nH]c2=S)cc1	Tb PYK inh 4.5µM, LmPK inhibitor inconclusive
O=c1oc2ccccc2nc1/C=C(\O)c1ccccc1	FBPA Giardia inh inconclusive
O=C1NC(=S)S/C1=C1\Sc2ccccc2N1CCCS(=O)(=O)O	LmPK inhibitor 16µM, FBPA Giardia inh inconclusive
COc1cnc(-c2ccccn2)nc1NC(C)C	FBPA Giardia inh inconclusive
S=c1[nH]nc(-c2ccc(Br)o2)n1Cc1ccccc1	Tb PYK inh 10µM, LmPK inhibitor inconclusive
CCOc1ccc(/C=C2\CCC(C3CCCC3)C2=O)cc1 (stereo not given)	none
O=C(OCn1ncc(Br)c(Br)c1=O)c1ccc(F)cc1	RE007 growth inh inconclusive
CCOC(=O)C1CCCN(C2CC(=O)N(c3ccc(C(C)C)cc3)C2=O)C1 (stereo not given)	RE007 growth inh 35µM
CCCCS(=O)(=O)/C=C\C=C/S(=O)(=O)CCCC	Tb PYK inh inconclusive, RE007 growth inh 8.9µM
CC(=O)CC/C=C(\C)CC/C=C(/C)CC/C=C(\C)CCC=C(C)C	none (no result: LmPK inhibitor, RE007 growth inh, FBPA Giardia inh)
CC1CCN(S(=O)(=O)c2ccc3c(ccn3CC(=O)NCc3ccc(N(C)C)cc3)c2)CC1	none (no result: LmPK inhibitor, RE007 growth inh, FBPA Giardia inh)
COC(=O)c1nc2ccc(N3CCOCC3)cc2c(C)c1C(=O)OC	FBPA Giardia inh 7.9µM
O=C1CC(SCCc2nc3ccccc3[nH]2)C(=O)N1c1ccc(F)c(Cl)c1 (stereo not given)	RE007 growth inh 28µM (no result: LmPK inhibitor, FBPA Giardia inh)
Cn1c(-c2sccc2OCc2ccc(Cl)cc2Cl)n[nH]c1=S	Tb PYK inh 3.5µM, LmPK inhibitor inconclusive
CCCCc1n[nH]c(=S)n1Cc1ccc(Cl)cc1	Tb PYK inh 10µM, LmPK inhibitor inconclusive
O=C(Nc1ccccc1F)c1ccc(CSc2ncccn2)cc1	LmPK inhibitor 16µM
CCCc1cc(-c2n[nH]c(=S)n2-c2cccc(C)c2)cs1	Tb PYK inh inconclusive, LmPK inhibitor inconclusive
Cc1cc(NC(=O)c2ccccc2)sc1C	LmPK inhibitor 13µM, RE007 growth inh inconclusive
CO/N=C1/CC2(CC3CC(C/C=C(/C)CC(C)/C=C\C=C4\COC5C(O)C(C)=CC(C(=O)O3)C45O)O2)OC(/C(C)=C/C(C)C)C1C (stereo not given)	none (no result: LmPK inhibitor, RE007 growth inh, FBPA Giardia inh)
CCc1cc2c(=O)[nH]c(-c3ccccn3)nc2s1	RE007 growth inh 32µM
COc1cnc(-c2ccccn2)[nH]c1=O	FBPA Giardia inh 3.5µM
COCCNC(=O)Cn1c(-c2cccs2)cc2cc(Cl)ccc21	none (no result: LmPK inhibitor, RE007 growth inh, FBPA Giardia inh)
COc1ccc(-c2n[nH]c(=S)n2Cc2ccccc2)cc1	Tb PYK inh inconclusive, LmPK inhibitor inconclusive
COC(=O)Cn1cc(/C=N/NC(=O)c2ccc(C#N)cc2F)c2ccccc21	none
CCOC(=O)C1=C(Cc2ccc(Cl)cc2)C(=O)c2ccccc2C1=O	Tb PYK inh inconclusive, LmPK inhibitor inconclusive, RE007 growth inh 35µM, FBPA Giardia inh 2.5µM
CC1=C(C(=O)O)N2C(=O)[C@@H](NC(=O)[C@H](N)C3=CCC=CC3)[C@H]2SC1	none (no result: LmPK inhibitor, RE007 growth inh, FBPA Giardia inh)
N#CC(C#N)=Cc1ccc(O)c(O)c1	FBPA Giardia inh 14µM! (no result: LmPK inhibitor)
CCN1C(=O)/C(=C2/Sc3ccccc3N2CC)SC1=S	none
Cc1csc2nc(COc3ccc(NC(=O)c4ccccc4F)cc3)cc(=O)n12	none (no result: LmPK inhibitor, RE007 growth inh, FBPA Giardia inh)
O=C(NC1=C(NC2CCS(=O)(=O)C2)C(=O)c2ccccc2C1=O)c1ccccc1 (stereo not given)	FBPA Giardia inh 1.3µM
S=c1[nH]nc(-c2ccco2)n1Cc1ccccc1	Tb PYK inh inconclusive, LmPK inhibitor 14µM
COc1ccc2[nH]cc(CCNc3ccnc(-c4cccnc4)n3)c2c1	none (no result: Tb PYK inh, LmPK inhibitor, RE007 growth inh)
Cc1cnc2c(c1SCC(=O)NCc1ccccc1Cl)c(=O)n(C)c(=O)n2C	none (no result: LmPK inhibitor, RE007 growth inh, FBPA Giardia inh)
O=c1c(C=NCCN2CCNCC2)c(-c2ccccc2)[nH]n1-c1ccc([N+](=O)[O-])cc1	none (no result: Tb PYK inh, RE007 growth inh)
COc1ccc(-c2nc3c(c(SCC(=O)N4CCCCC4)n2)Cc2c(CO)cnc(C)c2O3)cc1	none (no result: LmPK inhibitor, RE007 growth inh, FBPA Giardia inh)
C=CCn1c(-c2cc(Cl)ccc2OC)n[nH]c1=S	Tb PYK inh inconclusive, LmPK inhibitor 13µM
Cc1cccc(CNC(=O)CCCN2C(=O)COc3ccc(C)cc32)c1	none (no result: LmPK inhibitor, RE007 growth inh, FBPA Giardia inh)
CCCOc1ccc(N2C(=O)CC(SCc3nc4ccccc4[nH]3)C2=O)cc1 (stereo not given)	RE007 growth inh 63µM
CN1C(=O)C(Cl)(Cl)C(=O)c2ccccc21	Tb PYK inh 14µM, FBPA Giardia inh 5µM
